Data from PubChem BioAssay (NCI).
This is part of a sample that, as a whole, favours compounds with a hit. Of some 79,000 tested, about 15% had one in any assay. Values without a mark were called inactive. Active and inactive are the calls of the source. No stated cut-off is given here; in the data, active means growth inhibition above about 70%; inactive means the rest.

Assay: NCI Yeast Anticancer Drug Screen. Data for the rad18 strain (AID 177)
Details: S. cerevisiae rad18 mutant growth inhibition, stronger effect = higher value
Experimental: Growth inhibition of yeast strains with defined genetic alterations is measured as a screen for potential anti-cancer activity. Selected strains with alterations in DNA damage repair or cell cycle control were exposed to compounds and growth inhibition was measured relative to vehicle treated controls. The strain used in this assay is rad18

Compound	growth inhibition (at 1.2 µM) [%]	growth inhibition (at 3.7 µM) [%]	growth inhibition (at 11.0 µM)	growth inhibition (at 33.0 µM)	growth inhibition (at 100.0 µM)
CCN(CC)CCNc1ccc([N+](=O)[O-])c2nc3ccccc3c(N)c12	-6	-9	-10%	-8%	-4%
O=c1c2ccccc2nc(-c2ccccc2)n1O	39	35	89% (active)	97% (active)	97% (active)
OC(CCNCc1ccccc1)c1ccc2ccccc2c1 (stereo not given)	-1	31	45%	70% (active)	87% (active)
CCCCCCSc1ncnc2[nH]ncc12	-2	1	6%	1%	3%
O=C(CC(=O)n1nc(-c2ccccc2)c(N=Nc2ccc(Cl)cc2)c1-c1ccccc1)Nc1cccc(Cl)c1	-4	-4	-1%	1%	0%
Cc1c2cc[n+](Cc3ccc(I)cc3)cc2c(C)c2c1[nH]c1ccccc12	40	31	97% (active)	96% (active)	93% (active)
C/C(=N\Nc1ccc([N+](=O)[O-])cc1[N+](=O)[O-])c1sc(-n2nc(-c3ccccc3)cc2-c2ccccc2)nc1C	-9	11	14%	24%	36%
Cc1ccccc1N=Cc1cc(Cl)ccc1O	-6	2	9%	23%	92% (active)
